Source: PubChem BioAssay (NCI)
About 83,000 compounds went through this panel and 20% of them were active in at least one assay; those are over-represented in the sample as a whole.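 Values shown are percent growth following 48 h exposure of cells in 96-well plates to a single concentration of compound; below 10 was considered active.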 Unmarked numbers belong to inactive results. Calls of active or inactive are those of the source.

tested on: RXF 393 renal; assay: NCI-60 one-dose screen, 48 h (100 = growth as untreated, 0 = no growth, -100 = all killed); conditions: 10 µM unless noted

SMILES	growth
Cc1ncc(-c2ccnc(Nc3ccc(S(C)(=O)=O)cc3)n2)n1C(C)C	-50.9% (active)
C/C=C/C=N/NC(=S)Nc1ccccc1	119%
Cc1nn(-c2ccccc2)c2c1N=c1s/c(=C\c3cn(-c4ccccc4)nc3-c3ccc(Cl)cc3)c(=O)n1C(C)N2 (stereo not given)	114%
COc1cc2c(cc1OCCCN1Cc3ccc(OCCCCC(=O)N4CCC(CCN5CCCC5)CC4)cc3C1)N=C(N)C21CCCC1	90.2%

tested on: SF-268 CNS; assay: as above; conditions: 10 µM unless noted

SMILES	growth
COc1cccc2cc(-c3nc(C4CCC(C(=O)O)CC4)n4ncnc(N)c34)[nH]c12 (stereo not given)	16.2%
CNC(=O)c1cc(Oc2ccc3nc(NC(=O)Nc4ccc(Cl)c(C(F)(F)F)c4)sc3c2)ccn1	21.9%
C[C@@H](Oc1cc(-n2cnc3ccc(CN4CCN(C)CC4)cc32)sc1C(N)=O)c1ccccc1C(F)(F)F	31.6%
Oc1ccc(C(c2ccc(O)cc2)C(Cl)(Cl)Cl)cc1	96.9%
C[C@H](NC(=O)c1c(N)nn2cccnc12)c1cc2cccc(C#Cc3cnn(C)c3)c2c(=O)n1-c1ccccc1	25.3%
COc1cc(CCc2cc(NC(=O)c3ccc(N4C[C@@H](C)N[C@@H](C)C4)cc3)n[nH]2)cc(OC)c1	39.4%
CNC(=O)CN1CCC(Oc2cc3c(Nc4cccc(Cl)c4F)ncnc3cc2OC)CC1	51%
Cc1oc2c(C(=O)N/N=C\c3ccc(O)cc3O)c[nH]c2c1C	7.45% (active)
CCCCCc1ccc(C)cc1OC(=O)CCl	105%
COc1cc2ncnc(Oc3cccc(NC(=O)Nc4cc(C(C)(C)C(F)(F)F)on4)c3)c2cc1OC	26.9%
COc1cc(Nc2ncc3c(n2)-c2ccc(Cl)cc2C(c2c(F)cccc2OC)=NC3)ccc1C(=O)O	73%
CC[C@H](Nc1ncnc2nc[nH]c12)c1nc2cccc(F)c2c(=O)n1-c1ccccc1	71%
CN1CCN(CCOc2cc(OC3CCOCC3)c3c(Nc4c(Cl)ccc5c4OCO5)ncnc3c2)CC1	61.4%
Nc1nc(Nc2ccccc2)c(C=Nc2ccccc2)c(=O)[nH]1	94%
CNC(=O)c1cc(Oc2cccc3nc(Nc4ccc(Oc5ccccc5)cc4)ccc23)ccn1	75.4%
CN1CC[C@@H](c2c(O)cc(O)c3c(=O)cc(-c4ccccc4Cl)oc23)[C@@H]1CO	3.32% (active)

SMILES	growth
Cc1[nH]n(C(N)=S)c(=O)c1N=Nc1ccc(S(=O)(=O)Nc2ccncn2)cc1	85%
COCCN1CCN(Cc2ccc(-c3n[nH]c4c3C(=O)c3c(NC(=O)NN5CCOCC5)cccc3-4)cc2)CC1	6.61% (active)
CN(c1ncccc1CNc1nc(Nc2ccc3c(c2)CC(=O)N3)ncc1C(F)(F)F)S(C)(=O)=O	2.36% (active)
COc1cc(N2CCC(N3CCN(C)CC3)CC2)ccc1Nc1ncnc(Nc2ccccc2S(=O)(=O)C(C)C)n1	100%
O=C(COc1ccc(/C=C2\Cc3ccc(Cl)cc3C2=O)cc1)Nc1nccs1	114%
O=C(c1ccc(/C=C/c2n[nH]c3ccccc23)cc1)N1CCNCC1	39.2%
O=C(O)C1(Cc2cccc(Nc3nccs3)n2)CCC(Oc2cccc(Cl)c2F)CC1 (stereo not given)	61.6%
Cc1cc(O)cc(-c2c(-c3ccnc(-c4cccnc4)c3)cnn2C)c1	72.8%
Cc1c(CN2CCN(C(=O)[C@H](C)O)CC2)sc2c(N3CCOCC3)nc(-c3cnc(N)nc3)nc12	12.1%
CN1CCN(c2ccc(C(=O)Nc3n[nH]c4ccc(Cc5cc(F)cc(F)c5)cc34)c(NC3CCOCC3)c2)CC1	-60.5% (active)
C#Cc1cccc(Nc2ncnc3cc(OCCOC)c(OCCOC)cc23)c1	62.9%
COc1ccc(Nc2ncccc2NC(=O)c2cn(Cc3cccc(Oc4ccccc4)c3)nn2)cc1	82.3%
O=C1NC(=O)[C@@H](c2cn3c4c(cccc24)CCC3)[C@@H]1c1c[nH]c2ccccc12	34.2%
Cc1cc(-c2cc(O)ccc2Cl)cc2nnc(Nc3ccc(OCCN4CCCC4)cc3)nc12	-69.8% (active)
C=CCN(/C=C1/C(=O)O[C@H](COC)[C@@]2(C)C1=C(O)C(=O)C1=C2[C@H](OC(C)=O)C[C@]2(C)C(=O)CC[C@@H]12)CC=C	29.9%
